TDP1 cell CPT – qHTS for Inhibitors of human tyrosyl-DNA phosphodiesterase 1 (TDP1): qHTS in cells in presence of CPT | 12% of 420,000 active | Potency, µM (highest dose often 46.2 µM), inactives show at the top dose activity change, negative = growth inhibition, most hits filed as inhibitors | chicken DT40 Tdp1-/-;hTDP1 cells + 20 nM CPT, ATP luminescence, 48 h; note: potency is the fitted concentration of half-maximal effect; % is set by controls: 0 for no effect and ±100 for the full control effect; nearly all actives have a fitted effect of over 55% in size
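Cell growth measured by CellTiter-Glo luminescence after a minimum 48 h, 37 C compound exposure with 20 nM CPT in Tdp1-knockout DT40 cells stably expressing hTDP1, seeded 400/well; qHTS titration format.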
TGFb inhibitor – qHTS for Inhibitors of TGF-b | HepG2 CAGA-GFP TGF-b/SMAD3 reporter, GFP fluorescence, 18 h; TGF-beta stimulated, 500 pg/mL final | Potency, µM (highest dose often 46.1 µM), for the others: at the top dose activity, negative = inhibition, most hits filed as inhibitors | 1.2% of 410,000 active | AID 588855, 2011; note: potency is the fitted concentration of half-maximal effect; % is set by controls: 0 for no effect and ±100 for the full control effect; nearly all actives have a fitted effect of over 65% in size
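First, reporter cells (HEPG2 CAGA-GFP) rested 2 h at 37 degrees C. Next, compounds were pinned in and TGF-beta added to 500 pg/mL final. After 18 h, GFP was imaged per cell and summed per well.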
HepG2 viability – qHTS for Inhibitors of TGF-b: Cytotox Counterscreen; Potency, µM (series often up to 46.1 µM), for the others: at the highest dose activity change, negative = cytotoxicity, most hits filed as cytotoxic; AID 588856, 2011; 0.76% of 410,000 active; HepG2 CAGA-GFP viability, ATP luminescence, 18 h; note: potency is the fitted concentration of half-maximal effect
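HepG2 CAGA-GFP cells (1000/well, DMEM with 1% FBS) received compound, then TGF-beta at 500 pg/mL final, and were incubated 18 hours at 37 degrees C. Viability was read by CellTiter-Glo luminescence. Media-only wells were set as complete cell-killing and DMSO as no toxicity.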
TDP1 cell noCPT – qHTS for Inhibitors of human tyrosyl-DNA phosphodiesterase 1 (TDP1): qHTS in cells in absence of CPT. DT40 Tdp1-/- hTDP1 cells, no CPT, ATP luminescence, 48 h. AID 686978, 2013. Potency, µM (doses to about 46.2 µM), without a hit: top-dose activity change, negative = growth inhibition, actives largely listed as inhibitors. 15% of 420,000 active; note: potency is the fitted concentration of half-maximal effect; % is set by controls: 0 for no effect and ±100 for the full control effect; nearly all actives have a fitted effect of over 55% in size
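Readout: luminescence from CellTiter-Glo after 30 min in the dark at RT. Cells: DT40 Tdp1-/- with stable hTDP1, 400/well. Exposure: compounds alone, ≥48 hr, 37 °C.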
TDP1 inh – qHTS Assay for Inhibitors of Tyrosyl-DNA Phosphodiesterase (TDP1). 0.28% of 350,000 active. AID 485290, 2010. Tyrosyl-DNA phosphodiesterase 1 (Homo sapiens), Q9NUW8. recombinant TDP1, AlphaScreen DNA substrate cleavage. Potency, µM (top dose mostly 130 µM), for inactives: at the top dose activity change, negative = inhibition, hits mostly inhibitors; note: potency is the fitted concentration of half-maximal effect; % is set by controls: 0 for no effect and ±100 for the full control effect; nearly all actives have a fitted effect of over 40% in size
Target sequence (Q9NUW8 whole entry, looked up): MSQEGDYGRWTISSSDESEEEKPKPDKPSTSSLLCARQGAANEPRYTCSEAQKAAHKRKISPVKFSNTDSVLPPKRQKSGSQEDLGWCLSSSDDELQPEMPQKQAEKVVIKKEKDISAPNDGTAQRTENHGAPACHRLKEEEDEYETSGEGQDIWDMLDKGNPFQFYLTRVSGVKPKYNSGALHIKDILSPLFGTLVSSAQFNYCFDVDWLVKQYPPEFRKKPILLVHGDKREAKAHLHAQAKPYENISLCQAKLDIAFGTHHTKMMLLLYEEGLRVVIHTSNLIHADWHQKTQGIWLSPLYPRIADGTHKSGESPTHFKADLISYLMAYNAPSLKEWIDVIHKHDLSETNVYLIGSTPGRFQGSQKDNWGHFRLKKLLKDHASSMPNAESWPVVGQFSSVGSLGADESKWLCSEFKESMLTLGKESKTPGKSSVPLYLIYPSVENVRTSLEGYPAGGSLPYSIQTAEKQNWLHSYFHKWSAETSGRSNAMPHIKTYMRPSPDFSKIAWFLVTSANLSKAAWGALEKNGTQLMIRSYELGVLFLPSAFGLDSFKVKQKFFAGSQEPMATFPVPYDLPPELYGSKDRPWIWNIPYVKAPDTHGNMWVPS
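Compounds were preincubated with Tdp1 (1 nM final) for 15 min at room temperature before substrate (15 nM final) started a 5 min reaction; beads (10 ug/ml final) were then added for 10 min before AlphaScreen detection.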
IL1B secr inh – qHTS for Inhibitors of Inflammasome Signaling: IL-1-beta AlphaLISA Primary Screen. activity change, % at 57.5 µM. 4.7% of 360,000 active. AID 743279, 2014. THP-1 LPS/ATP IL-1B secretion, AlphaLISA, 16 h; hits give low values; in the data active = activity change below about -50%; inconclusive = mostly about -30% to -49%; note: % is set by controls: 0 for no effect and ±100 for the full control effect
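Secreted IL-1B measured by AlphaLISA bead assay after 16 h compound exposure of THP-1 cells; compounds (final up to 57.5 uM) added 1 h before LPS (250 ng/mL) and ATP (1.25 mM) stimulation; lower signal means less secretion.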
Numbers without * were called inactive; ? = inconclusive; . = no result given; ! = repeats disagree; [ ] = another dose, or the depositor's remark. Compounds with a hit are over-represented: about 19% of the library has one in this group of screens. Unless noted, calls come from the whole dose curve; as a rule, active = well fitted curve in the direction sought with a large enough effect; inconclusive = small, poorly fitted or top-dose-only effect, or another doubt; inactive = no such curve, though single readings can be large; an effect the other way counts as inactive or inconclusive.

SMILES	TDP1 cell CPT	TGFb inhibitor	HepG2 viability	TDP1 cell noCPT	TDP1 inh	IL1B secr inh
COc1cc(-c2nccc3cc4c(cc23)OCO4)cc(OC)c1OC	5.8µM*	7.8%	-6.9%	4.61µM*	.	20.9
COc1ccc(N(CC(=O)NCCOc2ccccc2)S(=O)(=O)c2ccc(C)cc2)cc1	?	-1.5%	-9.8%	20.6µM*	.	-21.7
Cc1cccc(C)c1NC(=O)CN1CCN(C(=O)c2ccc(OCc3cn4ccccc4n3)cc2)CC1	-25.0%	-0.5%	-4.8%	?	44.7µM*	19.6
COc1cc(/C=C2\CCC(C3CCCC3)C2=O)cc(OC)c1OC (stereo not drawn)	?	-0.6%	-16.4%	16.4µM*	.	19.0
COc1cccc(CNC2CCCCCCC2)c1OC	6.7%	-1.0%	-9.7%	-18.8%	.	-13.3
C/C(=N/Nc1ccc(C(=O)O)cc1)c1ccc(O)c(O)c1O	14.6µM*	-11.1%	-38.5%	14.6µM*	?	4.7
Cc1ccc(-c2nc(CS(=O)CC(=O)NC(C)CCc3ccccc3)c(C)o2)cc1 (stereo not drawn)	-17.3%	?	-36.4%	-26.2%	4.1%	-9.9
Cc1cccc(C)c1Nc1nnc(SCC(=O)Nc2ncc(C(F)(F)F)cc2Cl)s1	2.06µM*	-11.6%	-15.1%	-38.3%	7.9%	-1.8
CCOC(=O)c1ccccc1NC(=O)COC(=O)c1c(CC)noc1C	-10.7%	30.1%	-33.0%	-28.8%	.	7.7
COc1ccc(NC(=O)Cn2c(=O)n(-c3ccc(Cl)cc3)c(=O)c3c(C)c(C(=O)N(C)C)sc32)cc1Cl	?	0.0%	-7.7%	?	-3.4%	.
CCCCN(CCCC)CC(O)Cn1cc(/C=C/C(=O)c2ccccc2)c2ccccc21 (stereo not drawn)	10.3µM*	?	-102.4%	10.3µM*	-5.1%	.
COCC(=O)N1CCC[C@@]2(CCN(C(c3ccccc3)c3ccccc3)C2)C1	0.3%	.	.	?	.	.
O=C1OCC2=C1C(c1ccc(F)cc1)c1cc3c(cc1N2)OCCO3 (stereo not drawn)	0.184µM*	?	6.3%	0.184µM*	2.4%	66.4
O=C(c1ccc(CS(=O)c2cccc(Cl)c2)o1)N1CCCCCC1 (stereo not drawn)	-8.0%	-21.8%	-24.2%	23.1µM*	2.8%	2.2
CCn1c(CSc2ncccn2)nnc1SCC(=O)N1CCCCC1	8.1%	-0.4%	-4.5%	4.6%	-5.1%	9.0
CCCN(CCC)CCNC(=O)Cn1ncc2c([nH]c3ccc(C)cc32)c1=O	-4.9%	8.5%	12.7%	-7.6%	4.2%	.
Cc1ccnc2cc(Cl)cc(Cl)c12	-14.8%	14.3%	30.0%	-3.2%	.	.
Clc1nc2c(-c3ccccc3)nnn2c2ccccc12	2.59µM*	?	-14.9%	3.26µM*	-5.2%	-84.4*
CCOC1=C2[C@H](c3ccccc3)N(S(=O)(=O)c3ccc(C)cc3)C(C(C)(C)C)[C@H]2C(C#N)(C#N)C(C#N)(C#N)C1 (stereo partly drawn)	2.06µM*	10µM*	15.8µM*	2.06µM*	.	-64.4*
O=C(Nc1cccc(F)c1)c1cccnc1NCCc1ccccc1	?	?	3.2%	?	-4.6%	-60.1*
CCN(CC)CCNC(=O)c1ccc2c(c1)NC(=O)C(CS(=O)(=O)Cc1ccc(F)cc1Cl)N2 (stereo not drawn)	18.4µM*	-18.0%	-36.3%	?	7.0%	.
O=C(C1CC1)N1CCc2cc(S(=O)(=O)N3CCCc4ccccc43)ccc21	?	7.5%	0.7%	14.6µM*	-1.0%	4.5
CCN1C2=C(C(=O)CCC2)C(c2ccc(O)c(Br)c2)C2=C1CCCC2=O	?	25.4%	-15.7%	-21.4%	2.1%	2.6
COc1ccc(N=c2cc(-c3ccc(O)cc3)oc3ccccc23)cc1	?	?	4.0%	?	10.3%	-98.2*
CC1(C(=O)N2CCCCC2)CCN1C(=O)c1ccccc1CCc1ccccc1 (stereo not drawn)	?	-2.8%	-1.8%	14.6µM*	.	0.0
SMILES	TDP1 cell CPT	TGFb inhibitor	HepG2 viability	TDP1 cell noCPT	TDP1 inh	IL1B secr inh
Cc1ccc(-n2ncc(C(=O)Nc3ccc4c(c3)OCO4)c2C2CCN(C(=O)OC(C)(C)C)CC2)cc1	20.6µM*	?	-27.5%	20.6µM*	9.5%	.
CN1C(=O)CC(C(=O)Nc2ccc(C(=O)O)cc2)SC1=Nc1ccc(Cl)cc1 (stereo not drawn)	4.0%	-4.8%	1.0%	-1.7%	-2.2%[12.3 µM]	.
O=C(O)CC12CC3CC(C1)CC(n1ncc(N4CCC5(CC4)OCCO5)c(Cl)c1=O)(C3)C2	0.7%	-2.5%	-4.0%	14.8%	6.2%	12.2
CCn1c(=NC(=O)CN2C(=O)CCC2=O)sc2c(OC)ccc(OC)c21	?	2.8%	-2.3%	?	0.0%	-20.1
COc1cc(/C=C/c2ccccc2)oc(=O)c1	.	.	.	.	-2.5%	.
CC(=O)N1c2ccccc2[C@H](C)[C@H]1C	5.4%	0.7%	2.1%	3.4%	0.1%	12.5
CC(C)(C)N1C(=O)[C@H]2[C@@H]3[C@H](O)[C@H](O)CC(=O)[C@H]3CC[C@H]2C1=O	.	.	.	.	-3.7%[21 µM]	.
Cc1cc(Cl)ccc1Nc1nc(NCc2ccco2)nc2nccnc12	?	1.0%	14.1%	?	-4.1%	.
O=C(NCc1ccccc1)c1ccc(Oc2ccc(C(=O)NCc3ccccc3)cc2)cc1	?	-2.8%	-13.2%	16.4µM*	4.6%	7.2
COC(=O)c1cc(=O)n(-c2ccc(F)cc2)c(=Nc2ccc(F)cc2)s1	6.51µM*	?	-100.3%	6.51µM*	3.9%	-105.0*
CCN(CC)S(=O)(=O)c1cccc(NC(=O)/C=C/c2ccc([N+](=O)[O-])cc2)c1	-1.9%	-2.0%	-22.0%	?	-2.6%	5.0
CCOc1ccc(N(CC(=O)N/N=C/c2ccccn2)S(=O)(=O)c2ccc(Cl)cc2)cc1	?	-25.4%	-25.0%	20.6µM*	7.5%	32.7
Cc1ccc(-c2nc(NC(=O)CSc3nnnn3-c3ccccc3)ns2)cc1	-13.1%	?	-18.3%	-23.9%	2.0%	-5.0

Screening results: PubChem, National Center for Advancing Translational Sciences (NCATS)
